{
  "source": "PubChem BioAssay AID1159580",
  "about": "(chemical genetic matrix, 2015)",
  "test": "chemical genetic growth profiling, strain panel (AID 1159580);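 note: tested at 20 µM; growth read once vehicle control cultures reached saturation at 30 °C; 1 = growth at the plate median or of vehicle wells; lower values mean less growth of the strain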",
  "settings": "S. cerevisiae deletion strains, growth OD",
  "note": "Among all 5,500 compounds or so, about 2,000 (36%) were called active. Not shown: some 18% with an inconclusive outcome. Some of the results follow. Values without a mark were called inactive. Cut-off read from the data, not from the text of the source: active = normalized growth mostly below about 0.91 (no sharp cut-off); inconclusive = no clear call, values can overlap the other calls; inactive = mostly above about 0.92.",
  "data": [
    {"smiles": "O=c1c(O)c(-c2ccc(O)c(O)c2)oc2c(O)c(O)cc(O)c12", "values": [
      {"measurement": "normalized growth", "setting": "locus YAL021C, strain ccr4, hits give low values", "value": "0.864 (active)"},
      {"measurement": "normalized growth", "setting": "locus YAL026C, strain drs2, hits give low values", "value": 0.954},
      {"measurement": "normalized growth", "setting": "locus YAL030W, strain snc1, hits give low values", "value": 1},
      {"measurement": "normalized growth", "setting": "locus YBL061C, strain skt5, hits give low values", "value": 0.925},
      {"measurement": "normalized growth", "setting": "locus YBR009C, strain hhf1, hits give low values", "value": 1.04},
      {"measurement": "normalized growth", "setting": "locus YBR023C, strain chs3, hits give low values", "value": 0.929},
      {"measurement": "normalized growth", "setting": "locus YBR171W, strain sec66, hits give low values", "value": 1.02},
      {"measurement": "normalized growth", "setting": "locus YBR231C, strain swc5, hits give low values", "value": 0.927},
      {"measurement": "normalized growth", "setting": "locus YBR279W, strain paf1, hits give low values", "value": 0.994},
      {"measurement": "normalized growth", "setting": "locus YCL011C, strain gbp2, hits give low values", "value": 1.01},
      {"measurement": "normalized growth", "setting": "locus YCL016C, strain dcc1, hits give low values", "value": 0.991},
      {"measurement": "normalized growth", "setting": "locus YCL061C, strain MRC1, hits give low values", "value": 0.989},
      {"measurement": "normalized growth", "setting": "locus YCL069W, strain vba3, hits give low values", "value": 1.01},
      {"measurement": "normalized growth", "setting": "locus YCR088W, strain abp1, hits give low values", "value": 1.02},
      {"measurement": "normalized growth", "setting": "locus YDL005C, strain med2, hits give low values", "value": 1.03},
      {"measurement": "normalized growth", "setting": "locus YDL040C, strain nat1, hits give low values", "value": 1.02},
      {"measurement": "normalized growth", "setting": "locus YDR001C, strain nth1, hits give low values", "value": 1.02},
      {"measurement": "normalized growth", "setting": "locus YDR069C, strain doa4, hits give low values", "value": 0.906},
      {"measurement": "normalized growth", "setting": "locus YDR137W, strain rgp1, hits give low values", "value": 1.02},
      {"measurement": "normalized growth", "setting": "locus YDR159W, strain sac3, hits give low values", "value": "1.13 [resistant] (active)"},
      {"measurement": "normalized growth", "setting": "locus YDR195W, strain ref2", "value": 1.01},
      {"measurement": "normalized growth", "setting": "locus YDR297W, strain sur2, hits give low values", "value": 1},
      {"measurement": "normalized growth", "setting": "locus YDR334W, strain swr1, hits give low values", "value": 0.983},
      {"measurement": "normalized growth", "setting": "locus YDR335W, strain msn5, hits give low values", "value": 0.994},
      {"measurement": "normalized growth", "setting": "locus YDR392W, strain spt3, hits give low values", "value": 1.04},
      {"measurement": "normalized growth", "setting": "locus YEL003W, strain gim4, hits give low values", "value": 0.996},
      {"measurement": "normalized growth", "setting": "locus YEL037C, strain rad23, hits give low values", "value": 0.987},
      {"measurement": "normalized growth", "setting": "locus YEL061C, strain CIN8 (second series), hits give low values", "value": 1.01},
      {"measurement": "normalized growth", "setting": "locus YER015W, strain faa2, hits give low values", "value": 0.98},
      {"measurement": "normalized growth", "setting": "locus YER016W, strain bim1, hits give low values", "value": 1.02},
      {"measurement": "normalized growth", "setting": "locus YER111C, strain swi4, hits give low values", "value": 0.942},
      {"measurement": "normalized growth", "setting": "locus YER155C, strain BEM2 (second series), hits give low values", "value": 0.984},
      {"measurement": "normalized growth", "setting": "locus YFR010W, strain ubp6, hits give low values", "value": 0.932},
      {"measurement": "normalized growth", "setting": "locus YGL167C, strain pmr1, hits give low values", "value": 1.01},
      {"measurement": "normalized growth", "setting": "locus YGL173C, strain kem1, hits give low values", "value": 0.947},
      {"measurement": "normalized growth", "setting": "locus YGL227W, strain vid30, hits give low values", "value": 1.03},
      {"measurement": "normalized growth", "setting": "locus YGL240W, strain doc1, hits give low values", "value": 1.11},
      {"measurement": "normalized growth", "setting": "locus YGL253W, strain hxk2, hits give low values", "value": 1},
      {"measurement": "normalized growth", "setting": "locus YHR013C, strain ard1, hits give low values", "value": 0.931},
      {"measurement": "normalized growth", "setting": "locus YHR027C, strain rpn1, hits give low values", "value": 0.983},
      {"measurement": "normalized growth", "setting": "locus YHR030C, strain SLT2, hits give low values", "value": 1},
      {"measurement": "normalized growth", "setting": "locus YHR079C, strain IRE1, hits give low values", "value": 1.02},
      {"measurement": "normalized growth", "setting": "locus YHR142W, strain chs7, hits give low values", "value": 0.891},
      {"measurement": "normalized growth", "setting": "locus YJL092W, strain hpr5, hits give low values", "value": 1.02},
      {"measurement": "normalized growth", "setting": "locus YJL095W, strain BCK1 (second series), hits give low values", "value": 0.993},
      {"measurement": "normalized growth", "setting": "locus YJL095W, strain BCK1, hits give low values", "value": 1.02},
      {"measurement": "normalized growth", "setting": "locus YJL115W, strain asf1, hits give low values", "value": 1.01},
      {"measurement": "normalized growth", "setting": "locus YJL129C, strain trk1, hits give low values", "value": 1.08},
      {"measurement": "normalized growth", "setting": "locus YJL154C, strain vps35, hits give low values", "value": 1.02},
      {"measurement": "normalized growth", "setting": "locus YJL164C, strain tpk1, hits give low values", "value": 0.959},
      {"measurement": "normalized growth", "setting": "locus YJL166W, strain qcr8, hits give low values", "value": 0.995},
      {"measurement": "normalized growth", "setting": "locus YJL187C, strain SWE1, hits give low values", "value": 0.997},
      {"measurement": "normalized growth", "setting": "locus YJR066W, strain TOR1, hits give low values", "value": 0.967},
      {"measurement": "normalized growth", "setting": "locus YKL160W, strain elf1, hits give low values", "value": 0.942},
      {"measurement": "normalized growth", "setting": "locus YKR026C, strain gcn3, hits give low values", "value": 1.01},
      {"measurement": "normalized growth", "setting": "locus YKR091W, strain srl3, hits give low values", "value": 1.03},
      {"measurement": "normalized growth", "setting": "locus YLL001W, strain dnm1, hits give low values", "value": 1.03},
      {"measurement": "normalized growth", "setting": "locus YLL026W, hits give low values", "value": 1.02},
      {"measurement": "normalized growth", "setting": "locus YLL041C, strain sdh2, hits give low values", "value": 1.01},
      {"measurement": "normalized growth", "setting": "locus YLR027C, strain aat2, hits give low values", "value": 0.992},
      {"measurement": "normalized growth", "setting": "locus YLR113W, strain HOG1, hits give low values", "value": 1.12},
      {"measurement": "normalized growth", "setting": "locus YLR221C, strain rsa3, hits give low values", "value": 0.981},
      {"measurement": "normalized growth", "setting": "locus YLR258W, strain gsy2, hits give low values", "value": 1.01},
      {"measurement": "normalized growth", "setting": "locus YLR262C, strain YPT6 (second series), hits give low values", "value": 0.919},
      {"measurement": "normalized growth", "setting": "locus YLR320W, strain mms22, hits give low values", "value": 1.02},
      {"measurement": "normalized growth", "setting": "locus YLR342W, strain FKS1, hits give low values", "value": 0.967},
      {"measurement": "normalized growth", "setting": "locus YLR357W, strain rsc2, hits give low values", "value": 0.889},
      {"measurement": "normalized growth", "setting": "locus YLR370C, strain arc18, hits give low values", "value": 0.938},
      {"measurement": "normalized growth", "setting": "locus YLR384C, strain iki3, hits give low values", "value": 1.01},
      {"measurement": "normalized growth", "setting": "locus YML120C, strain ndi1, hits give low values", "value": 1},
      {"measurement": "normalized growth", "setting": "locus YMR058W, strain fet3, hits give low values", "value": 0.921},
      {"measurement": "normalized growth", "setting": "locus YMR125W, strain sto1, hits give low values", "value": 1.03},
      {"measurement": "normalized growth", "setting": "locus YMR129W, hits give low values", "value": 1.02},
      {"measurement": "normalized growth", "setting": "locus YMR205C, strain PFK2, hits give low values", "value": 1.06},
      {"measurement": "normalized growth", "setting": "locus YMR231W, strain pep5, hits give low values", "value": 0.999},
      {"measurement": "normalized growth", "setting": "locus YNL071W, strain lat1, hits give low values", "value": 1.01},
      {"measurement": "normalized growth", "setting": "locus YNL183C, strain NPR1, hits give low values", "value": 0.997},
      {"measurement": "normalized growth", "setting": "locus YNL209W, strain ssb2, hits give low values", "value": 0.94},
      {"measurement": "normalized growth", "setting": "locus YNL248C, strain rpa49, hits give low values", "value": 1},
      {"measurement": "normalized growth", "setting": "locus YNL322C, strain KRE1 (second series), hits give low values", "value": 1.01},
      {"measurement": "normalized growth", "setting": "locus YNR049C, strain mso1, hits give low values", "value": 1.02},
      {"measurement": "normalized growth", "setting": "locus YOR001W, strain rrp6, hits give low values", "value": 0.981},
      {"measurement": "normalized growth", "setting": "locus YOR070C, strain gyp1, hits give low values", "value": 1.01},
      {"measurement": "normalized growth", "setting": "locus YOR080W, strain dia2, hits give low values", "value": 1.01},
      {"measurement": "normalized growth", "setting": "locus YOR083W, strain WHI5, hits give low values", "value": 0.931},
      {"measurement": "normalized growth", "setting": "locus YOR106W, strain vam3, hits give low values", "value": 0.872},
      {"measurement": "normalized growth", "setting": "locus YOR231W, strain MKK1, hits give low values", "value": 1.03},
      {"measurement": "normalized growth", "setting": "locus YOR265W, strain rbl2, hits give low values", "value": 1},
      {"measurement": "normalized growth", "setting": "locus YOR270C, strain vph1, hits give low values", "value": 0.948},
      {"measurement": "normalized growth", "setting": "locus YOR290C, strain snf2, hits give low values", "value": 0.962},
      {"measurement": "normalized growth", "setting": "locus YPL051W, strain arl3, hits give low values", "value": 0.92},
      {"measurement": "normalized growth", "setting": "locus YPL078C, strain atp4, hits give low values", "value": 0.963},
      {"measurement": "normalized growth", "setting": "locus YPL106C, strain sse1, hits give low values", "value": 1},
      {"measurement": "normalized growth", "setting": "locus YPL240C, strain hsp82, hits give low values", "value": 0.994},
      {"measurement": "normalized growth", "setting": "locus YPL256C, strain CLN2, hits give low values", "value": 1.04}
    ]}
  ]
}
